Among the data in PubChem BioAssay (NCI) are growth values, retold here.

SMILES strings stand for the structures. Compounds without any hit were thinned out: in the full panel of roughly 83,000, 20% have a hit.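 The test compound was applied at a single concentration to cells in 96-well plates for 48 hours, and percent growth was recorded.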 A number with no mark means an inactive call. The source made the active and inactive calls.

The test deals with HOP-92 NSCLC. Briefly: NCI-60 one-dose screen, 48 h (100 = growth as untreated, 0 = no growth, -100 = all killed). As to conditions: 10 µM unless noted. The procedure:
Growth inhibition of the HOP-92 human Non-Small Cell Lung tumor cell line is measured as a screen for anti-cancer activity. Cells are grown in 96 well plates and exposed to the test compound for 48 hours. Compounds are tested at a single concentration, which is 10^-5 M for most compounds. The reported endpoint is percent growth (GI% or GIPRCNT), where numbers from 0 - 100% represent growth inhibition, and numbers from -100% - 0 represent cell death. For example, a value of 40 represents 60% growth inhibition. A value of 0 means no net growth occurred over the course of the experiment. A value of -40 indicates 40% of cells at the beginning of the experiment died by the end of the experiment. A value of -100 means all cells are dead at the end of the experiment.
NCI-60 Human Tumor Cell Lines Screen was performed using the standard one-dose NCI protocol, which is described in more detail at https://dtp.cancer.gov/discovery_development/nci-60/default.htm.
Compounds with GIPRCNT values below 10 were considered active. Activity score was based on GIPRCNT using the following formula: […]
Score is 0 for GIPRCNT values of 100 or above, 50 for GIPRCNT values of 0, and 100 for GIPRCNT values of -100.
`Cc1cc(=O)oc2cc(OCCCOc3ccc(/C=C/C(=O)Nc4ccc(Cl)cc4)cc3)ccc12`: the growth was 25.2%.

As to `O=C(CSc1nc2sc3c(c2c(=O)n1-c1ccc(Cl)cc1)CCCC3)NNC(=O)Nc1ccc(Cl)c(C(F)(F)F)c1`, the growth is -12.3% (active).

Turning to `O=C(CN1CCOCC1)NNc1ncnc2ccccc12`, the growth is 51.5%.

With `C#Cc1nc(C2=C(C)C(=N\O)/C(=N/O)C2)cs1`, the growth is 88.5%.

On to `N/C(=N\c1nc2c(Br)cccc2s1)C(Br)Br`, for which the growth is -3.75% (active).

Consider `COc1ccc(C(=O)/C=C/c2ccc(OCc3ccc(C)cc3)c(OC)c2)cc1OC`, for which the growth was 60.6%.

With `CN1CCN(Cc2ccc(NC(=O)c3cncc(C#Cc4cnc5ccc(N6CCSCC6)nn45)c3)cc2C(F)(F)F)CC1`, the growth is -48.6% (active).

Regarding `COc1ccc(NC(=O)c2sc3nc(-c4cnccn4)cc(-c4cccs4)c3c2N)cc1`, the growth was 57.7%.

`COC(=O)C1CN(S(=O)(=O)/N=C2\NC(=O)NC2=C(Cl)Cl)C1`: the growth is 98.9%.

In the case of `CN(C)S(=O)(=O)c1oc(-c2ccccc2)nc1C#N`, the growth was 74.2%.

Take `Clc1ccc2c(NCCCN3CCOCC3)c3oc4ccc(Cl)cc4c3nc2c1`: the growth is 43.6%.

In the case of `Nc1cc(-c2c[nH]c3ccccc23)nc2cc(-c3c[nH]c4ccccc34)nn12`, the growth is 72.5%.

As to `COc1cccc(COc2ccc(/C=C3/C(=O)Nc4cc(Cl)ccc43)cc2)c1`, the growth is 79.8%.

Regarding `O=C1c2c(c3c4cccnc4[nH]c3c3ccc4ccccc4c23)C(=O)N1CCO`, the growth was 129%.

On to `O=C(CSc1nc2sc3c(c2c(=O)n1-c1ccc(Cl)cc1)CCCC3)N/N=C/c1ccc(F)cc1`, for which the growth is 97.3%.

For the molecule `C[C@@H](Nc1c(C#N)cnc2ccc(-c3cnc(N)nc3)cc12)c1ccccc1`, the growth was -10.5% (active).

For the molecule `CC(C)(C)Nc1nc2c(OCCc3ccccc3)cccn2c1-c1cccc(F)c1`, the growth was -27% (active).

On to `N#Cc1nc(-c2ccccc2)oc1S(N)(=O)=O`, for which the growth is 77.3%.

As to `CN1CCN(Cc2ccc(NC(=O)c3cncc(C#Cc4cnc5[nH]ncc5c4)c3)cc2C(F)(F)F)CC1`, the growth is -12.2% (active).

For the molecule `NS(=O)(=O)c1cccc(Nc2nc(SCC(=O)c3ccc([N+](=O)[O-])cc3)nc3ccccc23)c1`, the growth was 52%.

For `CN1C(=S)N(C)C2C1NN=C1SC(c3ccccc3)=CC(=O)N12` (stereo not given), the growth is 72.8%.

For `N#Cc1nc(-c2ccccc2)oc1S(=O)(=O)N1CCN(CCc2ccccn2)CC1`, the growth was 38.1%.

As for `O=C(CSc1nnc(-c2ccc3nc(-c4ccc(Cl)cc4)[nH]c3c2)o1)Nc1ccc(C(=O)/C=C/c2ccc(Cl)cc2)cc1`, the growth is 94.2%.

With `COc1ccc(/C=N/Nc2ccnc3cc(Cl)ccc23)cc1Cl`, the growth is -57.6% (active).

On to `C#Cc1nc(C2=C(C)C(=O)/C(=N/OC(C)=O)C2)cs1`, for which the growth is 50%.

Regarding `Cc1sc2nc(NCc3ccccc3Cl)[nH]c(=O)c2c1C`, the growth was 91.3%.

For `CN(C)CCCNc1c2ccc(Cl)cc2nc2c1oc1ccc(Cl)cc12`, the growth was 21.8%.

`CCOC(=O)c1c(Nc2ccccc2)nn2c(N)c(C#N)c(-c3ccc(F)cc3)nc12`: the growth is 99.5%.

Take `Cc1cc(C(NC(=O)CCCCCNc2cccc3c2C(=O)N(C2CCC(=O)NC2=O)C3=O)c2cccnc2)c(O)c2ncccc12` (stereo not given): the growth is -3.51% (active).

For `O=C(N/N=C/c1ccc([N+](=O)[O-])s1)c1[nH]c2ccc(Br)cc2c1-c1ccccc1`, the growth is -7.35% (active).

For `Cn1c(SCC(=O)c2cccs2)nc2ccccc2c1=O`, the growth is 87.3%.

In the case of `CN1CCc2c(sc3ncnc(N/N=C/c4ccc(Cl)c(Cl)c4)c23)C1`, the growth was 37.4%.

As to `Cc1ccc(CNS(=O)(=O)/N=C2\NC(=O)NC2=C(Cl)Cl)cc1`, the growth is -1.1% (active).

`O=C1NC(=C(Cl)Cl)/C(=N/S(=O)(=O)N2CCCCC2CC2(C(F)(F)F)N=N2)N1` (stereo not given): the growth was -51.6% (active).

With `Cc1nc2cnc(N)c(C#Cc3cncc(C(=O)Nc4ccc(Cl)c(C(F)(F)F)c4)c3)c2nc1C`, the growth is -23.9% (active).

Take `CC(C)(O)c1cncc(-c2ccc3ncnc(N4CCc5cc(F)c(Cl)cc54)c3c2)c1`: the growth was -6.69% (active).

Regarding `COc1cccc(N2CCN(c3ncnc4c3[nH]c3ccc(F)cc34)C[C@@H]2C)c1`, the growth was -27.1% (active).

Turning to `Nc1c(C(=O)Nc2ccc(Cl)cc2)sc2nc(-c3cnccn3)cc(-c3cccs3)c12`, the growth was 52.6%.

As to `Cc1cc2nc3c4cc(Cl)ccc4n(CC(=O)NCCN(C)C)c3nc2cc1C`, the growth was 57.1%.

As for `N#Cc1c(-c2ccc(Cl)cc2)nc(SCc2ccc(F)cc2)nc1N1CCNCC1`, the growth was 6.64% (active).
